Laboratory results: the supplement of paper PMC10981050
Several values for one entry are separate records, joined by “and”; a condition that tells them apart may be missing. Equal entries are not always repeated. Structures can show the parent of a compound that is named as a salt.

Legend:
Assay in all cases: cell viability relative to vehicle control; higher = less cytotoxic
Conditions in all cases: 10 µM
K562 = test system: K562
Method in brief: (§1)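 Four leukaemia lines, as CRISPR-edited mutant clones and isogenic wild-type clones, were tested against Selleck bioactive, kinase and epigenetic probe libraries after removal of identity-inconsistent compounds. Cells were exposed to a single 10 µM dose for 48 h, and CellTiter-Glo luminescence was then read. Viability was calculated relative to the on-plate vehicle control.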

MARIMO = test system: MARIMO
Method in brief: as §1

MOLM14 = test system: MOLM14
Method in brief: as §1

OCI-AML2 = test system: OCI-AML2
Method in brief: as §1

SMILES | cell viability (K562; SRSF2 genotype: SRSF2 P95H/wt) | cell viability (K562; SRSF2 genotype: SRSF2 wt/wt) | cell viability (MARIMO; SRSF2 genotype: SRSF2 P95H/wt) | cell viability (MARIMO; SRSF2 genotype: SRSF2 wt/wt) | cell viability (MOLM14; SRSF2 genotype: SRSF2 P95H/wt) | cell viability (MOLM14; SRSF2 genotype: SRSF2 wt/wt) | cell viability (OCI-AML2; SRSF2 genotype: P95H/wt) | cell viability (OCI-AML2; SRSF2 genotype: wt/wt)
NS(=O)(=O)NCCNc1nonc1/C(=N/O)Nc1ccc(F)c(Br)c1 | 97.2% and 102% | 95.5% | 102% | 104% | 103% | 100% | 106% | 109%
COc1cc(O)c2c(=O)c(O[C@@H]3O[C@H](CO)[C@@H](O)[C@H](O)[C@H]3O)c(-c3ccc(O[C@@H]4O[C@H](CO)[C@@H](O)[C@H](O)[C@H]4O)cc3)oc2c1 [Complanatuside] | 105% and 101% | 106% | 108% | 104% | 108% | 106% | 107% | 96.2%
O=C(O)c1ccc(Cl)cc1O [4-Chloro-2-hydroxybenzoic acid] | 108% and 109% | 98.6% | 104% | 103% | 101% | 107% | 101% | 115%
C[C@]12CC[C@@H]3c4ccc(O)cc4CC[C@H]3[C@@H]1CCC2=O [Estrone] | 100% and 92.7% | 103% | 94.5% | 96.6% | 101% | 99.1% | 101% | 113%
CC1(C)C=C(CN2C/C(=C\c3ccc(F)cc3)C(=O)/C(=C/c3ccc(F)cc3)C2)C(C)(C)N1O | 1.83% and 3.61% | 1.04% | 0.52% | 1.15% | 0.27% | 0.28% | 0.24% | 0.32%
Cn1nnc(-c2ccc(-c3ccc(N4C[C@H](COP(=O)(O)O)OC4=O)cc3F)cn2)n1 [Tedizolid Phosphate] | 81.5% and 82.6% | 84.9% | 88.8% | 94.5% | 91.8% | 92.3% | 82.3% | 87.8%
C[C@@H](NC(=O)c1ncnc(N)c1Cl)c1ncc(C(=O)Nc2cc(C(F)(F)F)c(Cl)cn2)s1 | – | 51.4% | 54.7% | 58.1% | 86.1% | 95.3% | 66.9% | 69.8%
NC(CO)C(=O)NNCc1ccc(O)c(O)c1O (centres undefined) [Benserazide HCl] | – | 80.2% | 103% | 95.5% | 85.3% | 71.6% | 94.2% | 99.5%
COc1cccc(-n2c(=O)[nH]c3cc(Cl)n(-c4ccc(-c5cccc(OC)c5O)cc4)c3c2=O)c1 | 91.6% and 97.4% | 93% | 108% | 117% | 107% | 102% | 95.8% | 97.3%
C[C@H]1O[C@@H](Oc2c(-c3cc(O)c(O)c(O)c3)oc3cc(O)cc(O)c3c2=O)[C@@H](O)[C@@H](O)[C@@H]1O [Myricitrin (Myricitrine)] | 94.5% and 101% | 99.4% | 102% | 102% | 104% | 103% | 108% | 94.3%
COc1cc([C@@H]2c3cc4c(cc3[C@@H](O[C@@H]3O[C@@H]5CO[C@@H](C)O[C@H]5[C@H](O)[C@H]3O)[C@H]3COC(=O)[C@H]23)OCO4)cc(OC)c1O [Etoposide (VP-16)] | – | 82% | 7.2% | 6.84% | 15.3% | 4.31% | 13% | 14.8%
COc1ccc(N2C(=O)/C(=C\c3ccc([N+](=O)[O-])s3)SC2=S)cc1 | – | 66.2% | 71.8% | 52.8% | 36.7% | 58.2% | 0.66% | 5.17%
O=C(O)COCCN1CCN([C@H](c2ccccc2)c2ccc(Cl)cc2)CC1 [Levocetirizine Dihydrochloride] | 99% and 88.4% | 101% | 93.2% | 107% | 92.4% | 99.3% | 91.7% | 103%
O=C(CCNC(=O)c1ccc(OC(F)(F)F)cc1)N[C@@H]1CCCc2ccccc21 | 105% and 110% | 91.3% | 96% | 105% | 93.7% | 94.6% | 93.8% | 106%
CC(Nc1nc(N2CCCC2)nc2ccccc12)c1ccccc1 (centres undefined) [Importazole] | – | 29.2% | 46.3% | 64.7% | 51.2% | 48.2% | 51.8% | 58.2%
O=CN1CC/C(=C/c2ccc3c(c2)OCO3)C1=O | 99.4% and 95.3% | 94.6% | 95.2% | 104% | 75.9% | 90.1% | 67.1% | 74.7%
CC1CCc2c(N3CCC(O)CC3)c(F)cc3c(=O)c(C(=O)O)cn1c23 (centres undefined) [Nadifloxacin] | 94% and 98.4% | 92.4% | 102% | 105% | 107% | 108% | 114% | 94%
CC(C)(C)S(=O)(=O)c1ccc2nccc(Nc3n[nH]c4ccc(F)cc34)c2c1 | 91.4% and 95.8% | 98.8% | 92.8% | 99.5% | 88% | 95.6% | 88.9% | 86.2%
COc1ccnc(C[S+]([O-])c2nc3cc(-n4cccc4)ccc3[nH]2)c1C (centres undefined) [Ilaprazole] | 90.7% and 95.4% | 92.4% | 87.3% | 105% | 99.9% | 101% | 82.5% | 97.3%
COc1cc(N2CCC(N(C)C)CC2)ccc1Nc1ncc(Cl)c(Nc2ccccc2P(C)(C)=O)n1 | 41.2% and 62.9% | 34.2% | 34% | 27.2% | 1.15% | 3.56% | 4.59% | 12.3%
C[C@]12CC[C@@H]3c4ccc(O)cc4C[C@@H](CCCCCCCCC[S+]([O-])CCCC(F)(F)C(F)(F)F)[C@H]3[C@@H]1CC[C@@H]2O (some centres undefined) [Fulvestrant (Faslodex)] | 86% and 87.5% | 79.5% | 77.1% | 87% | 93.1% | 89.1% | 91.4% | 96.7%

SMILES | cell viability (K562; SRSF2 genotype: SRSF2 P95H/wt) | cell viability (K562; SRSF2 genotype: SRSF2 wt/wt) | cell viability (MARIMO; SRSF2 genotype: SRSF2 P95H/wt) | cell viability (MARIMO; SRSF2 genotype: SRSF2 wt/wt) | cell viability (MOLM14; SRSF2 genotype: SRSF2 P95H/wt) | cell viability (MOLM14; SRSF2 genotype: SRSF2 wt/wt) | cell viability (OCI-AML2; SRSF2 genotype: P95H/wt) | cell viability (OCI-AML2; SRSF2 genotype: wt/wt)
CCCCCCCCCC=O [Decyl aldehyde] | 98.7% and 94.8% | 106% | 99.1% | 101% | 102% | 105% | 100% | 111%
CN1CC2c3ccccc3Oc3ccc(Cl)cc3C2C1 (centres undefined) [Asenapine maleate] | 88.3% and 92.2% | 88.2% | 63% | 78.8% | 88% | 92.6% | 69.9% | 73.2%
CCOC(C)OCCc1ccccc1 (centres undefined) [Efetaal] | 105% and 100% | 108% | 97.8% | 99.3% | 107% | 107% | 104% | 98.9%
Cc1cnc(-c2cnc(NCCNc3ccc(C#N)cn3)nc2-c2ccc(Cl)cc2Cl)[nH]1 | – | 63.6% and 69.4% | 96.3% and 94.4% | 119% and 126% | 87.2% and 98.8% | 103% and 110% | 95.8% and 99.6% | 124% and 133%
COc1cc2ncnc(Nc3cccc(Cl)c3)c2cc1OC [AG-1478 (Tyrphostin AG-1478)] | 75% and 83.2% | 76.4% | 81.7% | 90% | 59.7% | 67.6% | 58% | 62.2%
CN1CCCC(n2nc(Cc3ccc(Cl)cc3)c3ccccc3c2=O)CC1 (centres undefined) [Azelastine hydrochloride (Astelin)] | 87% and 91% | 92.6% | 88.1% | 90.3% | 78.9% | 88.6% | 75.9% | 72.6%
CC(C)(C)c1cc(O)c(C(C)(C)C)cc1O | 97% and 97.5% | 95.7% | 73.4% | 92.5% | 88.8% | 93.5% | 86.2% | 93.3%
O=C(CCCCCCNC(=O)c1cnc(N(c2ccccc2)c2ccccc2)nc1)NO | – | 52.1% | 17.6% | 35.3% | 2.73% | 2.08% | 0.54% | 1.52%
CC(C)C(=O)Oc1ccc(CO)cc1[C@H](CCN(C(C)C)C(C)C)c1ccccc1 [Fesoterodine Fumarate] | 97.2% and 107% | 102% | 91.7% | 98.4% | 102% | 104% | 113% | 98%
NC(=O)c1cccc(-c2cc(Nc3ccc(OC(F)(F)F)cc3)ncn2)c1 | – | 26.8% | 70.1% | 58.7% | 102% | 102% | 43.7% | 55.3%
c1nc2c(NC3CCCCC3)nc(Nc3ccc(N4CCOCC4)cc3)nc2[nH]1 [Reversine] | – | 70.6% | 38% | 33.8% | 9.79% | 7.29% | 10.8% | 16.3%
c1cc(-c2cnn3cc(-c4ccc(OCCN5CCCCC5)cc4)cnc23)ccn1 [Dorsomorphin (Compound C)] | – | 64.1% | 73.8% | 80.9% | 16.4% | 10.9% | 33.1% | 36.2%
Cc1cc(N2C[C@@H](C)N[C@@H](C)C2)ncc1-c1ccc(-c2nc3c(ccn3C)c(=O)[nH]2)cc1 | – | 59% | 79.6% | 76.4% | 0.95% | 1.53% | 5.67% | 3.85%
COc1cc2nccc(Oc3ccc(NC(=O)Nc4ccc(F)cc4F)c(F)c3)c2cc1OC | – | 93.5% | 109% | 112% | 25.1% | 19.4% | 40.2% | 51.5%
C[C@H](CS)C(=O)N1CCC[C@H]1C(=O)O [Captopril (Capoten)] | – | – | 103% | 106% | 102% | 102% | 97.7% | 97.8%
O=C(NC1CC1)c1cc(-c2cccs2)on1 [Isoxazole 9 (ISX-9)] | – | 53.5% | 58.5% | 63% | 46.8% | 35.5% | 74.8% | 74.7%
CNC(=O)c1ccccc1Nc1nc(Nc2ccc(N3CCOCC3)cc2OC)ncc1Cl | – | 113% | 44.3% | 39.6% | 9.8% | 6.5% | 13.3% | 20.4%
CCOc1ccn(-c2ccc(F)cc2)c(=O)c1C(=O)Nc1ccc(Oc2ccnc(N)c2Cl)c(F)c1 | – | 42% | 69.1% | 82.8% | 11.3% | 6.04% | 20.9% | 28.1%
CC(=O)Oc1cc(C)c(OC(C)=O)c2ccccc12 [Menadiol Diacetate] | – | 95.2% | 49.6% | 53.5% | 15.3% | 7.05% | 5.63% | 11.2%
CNC(=O)c1ccccc1Oc1nc(Nc2cc(OC)c(OC)c(OC)c2)ncc1Br | – | 90.6% | 52.5% | 55.3% | 8.58% | 5.16% | 11.6% | 19%
